Screening results from PubChem BioAssay.
RE007 growth inh: qHTS Assay for Inhibitors of the HIV-1 protein Vpr. S. pombe RE007 Vpr strain, BacTiter-Glo ATP luminescence, 24 h. Potency, µM (series often up to 92.2 µM), inactives show at the highest dose activity change, negative = less growth, actives largely listed as inhibitors. actives 0.21% (n = 360,000); active = well fitted falling curve with a large enough effect; inconclusive = small, poorly fitted or top-dose-only effect; inactive = no such curve, though single readings can be large or run the other way; also: potency is read from the fitted curve at half-maximal effect; nearly all actives have a fitted effect of over 50% in size
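Fission yeast strain RE007, carrying one chromosomally integrated HIV-1 vpr copy, was seeded at OD 0.01 in PMG+AL medium with 23 nL pinned compound. After 24 h at 30 °C and 99% humidity, viability was read by BacTiter-Glo luminescence.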
FBPA Giardia inh: qHTS Assay for Inhibitors of Fructose-1,6-bisphosphate Aldolase from Giardia Lamblia; Potency, µM (highest dose often 59.6 µM), for inactives: top-dose activity, negative = inhibition, usual class: inhibitors; actives 0.71% (n = 290,000); A8B2U2; purified Giardia FBPA; also: potency is read from the fitted curve at half-maximal effect; nearly all actives have a fitted effect of over 55% in size
Target sequence (A8B2U2 whole entry, looked up): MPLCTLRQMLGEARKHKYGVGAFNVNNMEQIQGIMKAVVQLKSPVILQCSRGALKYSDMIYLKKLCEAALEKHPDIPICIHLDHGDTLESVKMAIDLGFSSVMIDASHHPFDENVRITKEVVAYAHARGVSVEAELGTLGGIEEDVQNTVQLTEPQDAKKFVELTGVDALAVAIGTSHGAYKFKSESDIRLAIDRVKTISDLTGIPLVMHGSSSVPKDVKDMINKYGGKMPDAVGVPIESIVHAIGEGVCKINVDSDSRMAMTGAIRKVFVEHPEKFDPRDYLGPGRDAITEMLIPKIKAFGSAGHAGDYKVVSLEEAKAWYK
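40 nM FBPA preincubated 10 min at RT with compound (up to 57.5 uM final), then substrate plus GAPDH/TPI/NAD/arsenate coupling and diaphorase/resazurin added. Fluorescence read after 20 min at RT, 525/598 nm.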
HCMV inh: qHTS Assay for inhibitors of the human cytomegalovirus (HCMV); HFF cells, HCMV-luciferase reporter, 72 h; stronger effect = lower value; activity change, negative = inhibition, % at 57.5 µM; actives 4.5% (n = 410,000); AID 1259415, 2018; in the data active = activity change below about -60%; inconclusive = no clear call, values can overlap the other calls; inactive = above about -39%
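Inhibition of viral replication was scored as loss of reporter luminescence in HFFs infected with HCMV-luciferase (MOI 1 PFU/cell) for 72 h; compounds tested at 2 doses, normalized to buffer and Salinomycin controls.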
FMDV inh: High Throughput Screening for Foot and Mouth Disease Virus Antivirals; FMDV antiviral cell-based qHTS; Potency, µM (top dose mostly 57.9 µM), for inactives: at the highest dose activity change, negative = inhibition, usual class: inhibitors; actives 1.2% (n = 410,000); calls by dose curve; tested in HEK293T cells; also: read-out not given here; potency is read from the fitted curve at half-maximal effect; nearly all actives have a fitted effect of over 45% in size
Sm TGR block: qHTS Assay for the Inhibitors of Schistosoma Mansoni Peroxiredoxins. Schistosoma mansoni thioredoxin glutathione reductase (TGR), Q962Y6. purified TGR, DTNB reduction, TNB absorbance 405 nm. Potency, µM (highest dose often 114 µM), without a hit: at the top dose activity change, negative = inhibition, actives largely listed as inhibitors. actives 3% (n = 360,000); also: potency is read from the fitted curve at half-maximal effect; nearly all actives have a fitted effect of over 60% in size
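Kinetic colorimetric format: TGR-catalysed, NADPH-driven DTNB reduction monitored via TNB absorbance. Enzyme dispensed at 20 nM; compound exposure 15 min at room temperature before reaction start.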
Tb PYK inh: qHTS of Trypanosoma Brucei Inhibitors | Potency, µM (top dose mostly 76.8 µM), without a hit: top-dose activity, negative = inhibition, actives largely listed as inhibitors | TbPYK enzyme, Kinase-Glo Plus ATP luminescence, 45 min | actives 0.12% (n = 410,000) | AID 624173, 2012 | pyruvate kinase (Trypanosoma brucei), Q57TT1; also: potency is read from the fitted curve at half-maximal effect; nearly all actives have a fitted effect of over 50% in size
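Activity of T. brucei pyruvate kinase was followed by Kinase-Glo Plus luminescence after the enzyme reacted 45 min at room temperature with 130 uM ADP (final) and substrate. Test compounds were added before ADP at multiple concentrations.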
An asterisk follows results filed as active; u = inconclusive; x = not tested or not shown. Compounds with a hit are over-represented: about 7.7% of the library has one in this group of screens. Unless noted, calls follow the shape of the dose curve; as a rule, active = well fitted curve in the direction sought with a large enough effect; inconclusive = small, poorly fitted or top-dose-only effect, or another doubt; inactive = no such curve, though single readings can be large; an effect the other way counts as inactive or inconclusive. % is scaled to controls: 0 for no effect and ±100 for the full control effect.

SMILES	RE007 growth inh	FBPA Giardia inh	HCMV inh	FMDV inh	Sm TGR block	Tb PYK inh
Cc1ccccc1CCNC(=O)c1ccc2c(c1)nc1n2CCCCC1	x	x	-78*	u	5%	7%
Cc1cccc(Cc2c(C)nc3nc(SCC(=O)NC4CCCCC4)nn3c2C)c1	x	x	-21	-12%	3%	3%
Cc1ccc(C2=Nc3ccccc3N(CC(=O)NCc3ccc(F)cc3)C(=O)C2)cc1C	x	x	1	12%	2%	2%
CC(C)c1cc(CNC(=O)CC2C(=O)NCCN2CC2CCCCC2)on1 (centres undefined)	-5%	-12%	-5	2%	50µM*	1%
Cc1ccccc1C(=O)Nc1cccc(C(=O)OCc2cc(=O)n3nc(C4CC4)sc3n2)c1	x	x	-1	u	-7%	1%
O=C(NCC(c1cccs1)S(=O)(=O)c1cccs1)c1ccc(F)c(F)c1 (centres undefined)	x	x	-15	-15%	u	-1%
Cc1ccc(-c2nc(CS(=O)CC(=O)N3CCC4(CC3)OCCO4)c(C)o2)cc1 (centres undefined)	x	2%	-23	x	45µM*	x
COc1ccc(C(=O)Nc2ccc(N3CCN(C(=O)c4ccccc4C)CC3)cc2)cc1	-4%	x	-82*	u	1%	0%
Cc1ccc(CNc2nc3ccccc3c3nc(-c4cccc(C)c4)nn23)cc1	x	x	119	19%	2%	0%
Cc1cc(C)c(S(=O)(=O)N[C@H]2CC[C@@]34CCCN3C(=O)CCC[C@H]4[C@H]2C)c(C)c1	x	x	19	x	x	x
COc1ccc(Cn2c(CCC(=O)Nc3ccc(OC)c(Cl)c3)nc3cccnc32)cc1	x	x	-3	-30%	-4%	-1%
O=C(/C=C/c1ccco1)Nc1ccc(CN2CCOCC2)cc1	0%	5%	38	5%	20µM*	3%
Cc1ccc(C)c(S(=O)(=O)N2CCN(Cc3ccc(O)c4ncccc34)CC2)c1	2%	15%	-100*	-5%	u	15%
O=C(NC1CCCCC1)C(c1ccc2ncccc2c1)N(Cc1ccccc1)C(=O)c1cccs1 (centres undefined)	-1%	-2%	-62*	x	1%	6%
Cc1cc2nc3ccc(=[N+](C)C)cc-3sc2cc1N	u	u	x	-8%	u	u
Cc1c(C(=O)OCCOc2ccccc2)[nH]c2c1C(=O)CCC2	8%	-10%	-79*	-63%	-4%	-7%
CCCN1CC(CSC)C[C@H]2c3cccc4[nH]cc(c34)C[C@H]21 (some centres undefined)	x	6%	x	0%	x	x
CCn1c(SCC(=O)c2ccc(C)cc2)nnc1-c1ccoc1C	12%	-12%	-31	15%	u	-9%
CCOC(=O)C1(Cc2ccc(OC)cc2)CCN(C(=O)CC2CCC(=O)N2)CC1 (centres undefined)	-7%	2%	-14	16%	5%	1%
Cc1cccc(C(=O)Nc2nnc(S(=O)(=O)N(C)c3ccccc3C)s2)c1	x	x	-6	-4%	-20%	-7%
Cc1ccc(C2c3c(-c4ccccc4O)n[nH]c3C(=O)N2Cc2ccncc2)cc1 (centres undefined)	-10%	5%	-39	18%	7%	4%
Cc1cccc(NC(=O)c2nc[nH]c2C(=O)N(C)CCO)c1	x	x	-19	x	x	x
COc1ccc(NC(=O)CSc2nnc(-c3ccccc3Cl)n2Cc2ccco2)c(OC)c1	18%	14%	39	-23%	35µM*	0%
COc1ccc(C)cc1NS(=O)(=O)c1ccc(-c2cnc(C3CC3)o2)cc1	-5%	x	-103*	u	3%	-1%
CCc1ccccc1N(C)C(=O)Cc1c(C(=O)O)c(C)cn1C	x	x	-1	-16%	5%	-10%
SMILES	RE007 growth inh	FBPA Giardia inh	HCMV inh	FMDV inh	Sm TGR block	Tb PYK inh
CC(=O)Nc1nonc1-c1nnc(SCC(=O)Nc2cc(C)cc(C)c2)n1-c1ccccc1	x	x	-4	-18%	-1%	-5%
O=C(CN1CCCc2ccccc21)N/N=C/c1ccccc1	x	-9%	17	44%	0%	-4%
Cc1ccc(S(=O)(=O)Nc2cc(Cl)c(O)c3ncccc23)cc1	u	-24%	-98*	-12%	16µM*	-22%
CN(NS(=O)(=O)c1ccccc1)C(=O)c1ccccc1	-4%	x	-100*	-15%	x	5%
O=C(Nc1ccccc1Cl)C(Cl)C(=O)c1ccccc1 (centres undefined)	2%	-9%	30	90%	14%	-18%
CC(=O)c1c(NCc2ccccc2)nc(=O)n(-c2ccccc2)c1C	-3%	-21%	-29	28%	u	2%
FC(F)Sc1ccc(NC(=S)NCC2CCCCC2)cc1	u	1%	-97*	9%	1%	1%
COCCCNC(=O)c1ccc(-n2nc(C(F)(F)F)cc2-c2cccs2)cc1	-5%	0%	u	-27%	-1%	-7%
COC(=O)CCCC1=CC2=C(c3ccccc3)C(=O)C(C)(OC(=O)C3CCCC3)C(=O)C2=CN1C1CC1 (centres undefined)	-11%	u	-61*	-10%	u	2%
CC(=O)c1cccc(NC(=O)C2Cc3c(-c4cccc(C(N)=O)c4)ccnc3O2)c1 (centres undefined)	-4%	x	18	u	x	1%
Cc1cccc(C)c1N(CCCc1cccnc1)C(=O)[C@@H](C)N	x	x	x	x	x	-4%
COc1cccc(C(=O)NC2C(=O)N3C(C(=O)O)=C(COC(C)=O)CSC23)c1 (centres undefined)	1%	x	-2	4%	13µM*	-3%
O=S(=O)(c1ccc2nc(Nc3ccc(Br)cc3F)ccc2c1)N1CCCC1	x	x	-4	2%	-7%	2%
COc1ccc(C)cc1NC(=O)CN1C(=O)c2ccccc2S1(=O)=O	-5%	-9%	-60*	-14%	-3%	-3%
Fc1ccc(-c2nc3nc4ccccc4nc3n2Cc2ccco2)cc1	4%	-8%	68	2%	20µM*	-7%
Cc1ccc(S(=O)(=O)N2CN(Cc3ccco3)c3nc4ccccc4nc32)cc1	-3%	-14%	u	14%	22µM*	-4%
O=[N+]([O-])c1ccc(Sc2nccn2Cc2ccccc2)c([N+](=O)[O-])c1	-3%	x	-37	28µM*	28µM*	-2%
CCCCNc1ccc2c(c1)OC[C@H](Cc1ccccc1)NS2(=O)=O	x	x	5	x	x	x
Oc1ccc(COCc2ccccc2)c2cccnc12	u	13%	-99*	-1%	35µM*	-8%
